# Experimental data as given in PubChem BioAssay (NCATS).
# Inconclusive results are not listed. A call without a number means that no potency is given here. A number with no mark means an inactive call. Calls of active or inactive are those of the source. The call rests on the fitted dose curve. Numbered stars: 1 amine (or outer) side, 2 acyl side, 3 side chain; on linkers, the order of the positions; unused ones are H or OH. Bridge positions count the residues as written; N and C are the ends. Square brackets hold non-standard residues; d marks the D form. Peptide text beside a SMILES is read from it. I, II: the chains in the order shown. Actinocin(9to1) = Cc1c2oc3c(C)ccc(C(=O)[*:1])c3nc-2c(C(=O)[*:2])c(N)c1=O; NMeV = CN[C@H](C(=O)O)C(C)C; Sar = CNCC(=O)O
# Assay: A High-Content qHTS Against Drug Library for the Identification of Small Molecules that Inhibit DYT1 Early Onset Primary Dystonia-Associated Cell Pathology (AID 1645839)
# Details: HEK293 Flp-In EGFP-delE TorsinA, punctate imaging, 48 h; series mostly up to 46.1 µM
# From the text: Nicole Calakos M.D., Ph.D.
# Duke University School of Medicine, Durham, NC
# In DYT1 dystonia due to delGAG in the TOR1A gene, there is a robust and widely replicated finding of TorsinA protein mislocalization caused when the mutant protein is in excess of the wildtype protein (1-7). Stable HEK293 cell lines were created that replicate this phenomenon. Inducible expression of an EGFP-hu delE TorsinA encoding cDNA causes pronounced punctate cellular distribution. […] This phenotypic difference in EGFP-huTorsinA fusion protein distribution serves as an indicator of cell pathology. […] RNAi screen results with the assay were validated in DYT1 patient cell phenotypes, intersected with a known dystonia gene, and led to discovery of new human genetic dystonia associations.
# The bioassay described herein is a high-content image screen with two readouts. The "%pathology" readout is the primary qHTS data channel, while the "cellcount" is the counterscreen qHTS channel. Desired active compounds are those that show inhibition in %pathology channel but no activity or minimal toxicity in cellcount readout.
# 1. Kustedjo, K., Bracey, M.H., and Cravatt, B.F. (2000). […] J. Biol. Chem. 275, 27933 - 27939.
# 2. Bragg, D.C., Kaufman, C.A., Kock, N., and Breakefield, X.O. (2004). Inhibition of N-linked glycosylation prevents inclusion formation by the dystonia-related mutant form of torsinA. Mol. Cell. Neurosci. 27, 417 - 426.
# 3. Gonzalez-Alegre, P., and Paulson, H.L. (2004). Aberrant Cellular Behavior of Mutant TorsinA Implicates Nuclear Envelope Dysfunction in DYT1 Dystonia. J. Neurosci. 24, 2593 - 2601.
# 4. Goodchild, R.E., and Dauer, W.T. (2004). Mislocalization to the nuclear envelope: an effect of the dystonia-causing torsinA mutation. Proc. Natl. Acad. Sci. U. S. A. 101, 847 - 852.
# 5. Kock, N., Allchorne, A.J., Sena-Esteves, M., Woolf, C.J., and Breakefield, X.O. (2006). RNAi blocks DYT1 mutant torsinA inclusions in neurons. Neurosci. Lett. 395, 201 - 205.
# 6. Hewett, J.W., Nery, F.C., Niland, B., Ge, P., Tan, P., Hadwiger, P., Tannous, B.A., Sah, D.W.Y., and Breakefield, X.O. (2008). siRNA knock-down of mutant torsinA restores processing through secretory pathway in DYT1 dystonia cells. Hum. Mol. Genet. 17, 1436 - 1445.
# 7. Calakos, N., Patel, V.D., Gottron, M., Wang, G., Tran-Viet, K.N., Brewington, D., Beyer, J.L., Steffens, D.C., Krishnan, R.R., and Zuchner, S. (2010). Functional evidence implicating a novel TOR1A mutation in idiopathic, late-onset focal dystonia. J. Med. Genet. 47, 646 - 650.
# 8. Rittiner* JE, Caffall* ZF, Hernandez-Martinez R, Sanderson SM, Pearson JL, Tsukayama KK, Liu AY, Xiao C, Tracy S, Shipman MK, Hickey P, Johnson J, Scott B, Stacy M, Saunders-Pullman R, Bressman S, Simonyan K, Sharma N, Ozelius LJ, Cirulli ET, Calakos N. Functional Genomic Analyses of Mendelian and Sporadic Disease Identify Impaired eIF2alpha Signaling as a Generalizable Mechanism for Dystonia. Neuron. 2016 Dec 21;92(6):1238-1251. doi: 10.1016/j.neuron.2016.11.012. Epub 2016 Dec 8. PMID: 27939583; PMCID: PMC5320521.
# High-content, High-throughput Drug Screening Assay
# The TorsinA mislocalization assay was modified from the previously published assay to accommodate compound testing in 1536 well format.1 Briefly, Flp-In T-REx 293 cells from Invitrogen in which a single copy of a cDNA is recombined into a specific genomic locus was used to create tetracycline-inducible expression of cDNA encoding either EGFP-hTOR1A (WT) or EGFP-delE hTOR1A (DYT1). WT and DYT1 cells were diluted to a concentration of 2 x 10^5 cells/mL in reduced serum media (DMEM High Glucose containing 1% tetracycline-tested FBS, 2 mM L-Glutamine, and 1% Penicillin/Streptomycin). 4 µl of WT cells and 4 µl of DTY1 cells were added to column 1 and columns 2-48, respectively, of a poly-D-lysine-coated, low base, black, clear bottom 1536 well plate (Corning, Corning, NY) using the BioRAPTR FRD Microfluidic Workstation (Beckman Coulter, Indianapolis, IN). The final cell number was 800 cells/well. […]
# Potency means the concentration at half of the fitted maximal effect.
SMILES,Potency,"% pathology change, negative = correction"
CN1[C@@H]2CC[C@H]1CC(OC(=O)c1c[nH]c3ccccc13)C2 (stereo not given in full),inactive,
C[C@H](CCC(=O)O)[C@H]1CC[C@H]2[C@@H]3C(=O)C[C@@H]4CC(=O)CC[C@]4(C)[C@H]3CC(=O)[C@]12C,inactive,
C/C=C/c1ccc(OC)cc1,inactive,
COc1cc(OC)cc(OC)c1,inactive,
"Cc1c2oc3c(C)ccc(C(=O)N[C@@H]4C(=O)N[C@H](C(C)C)C(=O)N5CCC[C@H]5C(=O)N(C)CC(=O)N(C)[C@@H](C(C)C)C(=O)O[C@@H]4C)c3nc-2c(C(=O)N[C@@H]2C(=O)N[C@H](C(C)C)C(=O)N3CCC[C@H]3C(=O)N(C)CC(=O)N(C)[C@@H](C(C)C)C(=O)O[C@@H]2C)c(N)c1=O (I: T[dV]P[Sar][NMeV] / II: T[dV]P[Sar][NMeV]; ester I:1-I:C, II:1-II:C; linker I:N-II:N via Actinocin(9to1))",inactive,
CN=C(NC#N)NCCSCc1csc(N=C(N)N)n1,inactive,
Oc1cc(O)c2c(c1)O[C@H](c1ccc(O)c(O)c1)[C@H](O)C2,inactive,
C[C@]12CC[C@@H]3c4ccc(O)cc4CC[C@H]3[C@@H]1C[C@@H](O)[C@@H]2O,inactive,
CCCC(=O)O[C@]1(C(=O)CO)CC[C@H]2[C@@H]3CCC4=CC(=O)CC[C@]4(C)[C@H]3[C@@H](O)C[C@@]21C,inactive,
CN1CCN(C(c2ccccc2)c2ccccc2)CC1,inactive,
OC[C@H]1O[C@H](O[C@]2(CCl)O[C@H](CCl)[C@@H](O)[C@@H]2O)[C@H](O)[C@@H](O)[C@H]1Cl,inactive,
COc1cc2c(cc1OC)C(=O)C(CC1CCN(Cc3ccccc3)CC1)C2 (stereo not given),12.6 µM (active),
COc1cc(C=C2CCC/C(=C\c3ccc(O)c(OC)c3)C2=O)ccc1O,7.08 µM (active),
OC(CCN1CCCCC1)(c1ccccc1)c1ccccc1,inactive,
COc1c2occc2c(OC)c2c(=O)cc(C)oc12,inactive,
Cc1ncc(CSSCc2cnc(C)c(O)c2CO)c(CO)c1O,inactive,
N[C@@H](CCC(=O)N[C@@H](CS)C(=O)NCC(=O)O)C(=O)O,inactive,
O=C(N/N=C/c1ccccc1O)c1ccncc1,inactive,
CC(C)COC(=O)c1ccc(N)cc1,inactive,
COC(=O)CCc1ccc(OCC(O)CNC(C)C)cc1 (stereo not given),inactive,

SMILES,Potency,"% pathology change, negative = correction"
CCN1CCN(c2cc3c(cc2F)c(=O)c(C(=O)O)cn3C2CC2)CC1,inactive,
COc1cc(C(=S)N2CCOCC2)cc(OC)c1OC,inactive,
CCOC(=O)COc1ccc2c(C)c(CCN(CC)CC)c(=O)oc2c1Cl,inactive,
CCN1CCC[C@H]1CNC(=O)c1c(OC)ccc(Br)c1OC,inactive,
COc1ccc(OC)c(C(O)CNC(=O)CN)c1 (stereo not given),inactive,
CCC(C(=O)OCCN(CC)CC)c1ccccc1 (stereo not given),inactive,
NC[C@H]1O[C@H](O[C@H]2[C@H](O)[C@@H](O[C@H]3O[C@H](CO)[C@@H](O)[C@H](N)[C@H]3O)[C@H](N)C[C@@H]2N)[C@H](N)[C@@H](O)[C@@H]1O,inactive,
C=C1C[C@H]2[C@@H]3C=C(C)C4=CC(=O)CC[C@]4(C)[C@H]3CC[C@]2(C)[C@@]1(OC(C)=O)C(C)=O,inactive,
Cc1cccn2c(=O)c(-c3nnn[nH]3)cnc12,inactive,
CC(C)(CO)[C@@H](O)C(=O)NCCCO,inactive,
Cc1nc2n(c(=O)c1CCN1CCC(c3noc4cc(F)ccc34)CC1)CCC[C@H]2O,inactive,
NC(=O)c1cc[n+](CC2=C(C(=O)[O-])N3C(=O)[C@@H](NC(=O)Cc4cccs4)[C@H]3SC2)cc1,inactive,
N[C@H](Cc1c[nH]c2ccccc12)C(=O)O,inactive,
CC1(C)O[C@@H]2[C@@H](CO[C@@]3(COS(N)(=O)=O)OC(C)(C)O[C@@H]23)O1,inactive,
CC(Cc1ccccc1)(NC(=O)CN)c1ccccc1 (stereo not given),inactive,
Cc1c(C)n(Cc2ccccc2)c2ccc(C(=O)OCCN(C)C)cc12,11.2 µM (active),
Cc1ccc(C(=O)C(C)CN2CCCCC2)cc1 (stereo not given),inactive,
NC[C@H]1O[C@H](O[C@H]2[C@H](O[C@@H]3O[C@H](CO)[C@@H](O)[C@H]3O)C(O)[C@H](N)C[C@@H]2N)[C@H](N)[C@@H](O)[C@@H]1O (stereo not given in full),,1.85% [at 9.22 µM]
CCOC(=O)n1ccn(C)c1=S,inactive,
CC1(C)O[C@@H]2C[C@H]3[C@@H]4C[C@H](F)C5=CC(=O)C=C[C@]5(C)[C@H]4[C@@H](O)C[C@]3(C)[C@]2(C(=O)CO)O1,inactive,
